Data published in PubChem BioAssay (Tox21).
Several values for one entry are separate records, joined by “and”; a condition that tells them apart may be missing. Identical values can stand only once. Inconclusive results are not listed. Some compounds were tested as several samples or in several runs, with calls that do not always agree. Activity calls are given as the source filed them. Unless noted, calls come from the whole dose curve.

Tests used:
[1] = Nuclear factor erythroid 2-related factor 2/antioxidant responsive element (Nrf2/ARE) small molecule agonists: qHTS cell viability counter screen in human keratinocytes (AID 1919968; active = well fitted curve in the direction sought with a large enough effect in the repeat runs; an effect the other way counts as inactive or inconclusive; note: nearly all actives have a fitted effect of over 55% in size; note: potency is the fitted concentration of half-maximal effect)
In short: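 Cytotoxicity was multiplexed with the Nrf2/ARE luciferase assay in the same wells. Stably transfected HaCaT keratinocytes were treated with test compounds for 23 h at 37 C. Cell viability was then measured by CellTiter-Fluor fluorescence.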

[2] = Nuclear factor erythroid 2-related factor 2/antioxidant responsive element (Nrf2/ARE) small molecule agonists: luciferase reporter gene qHTS assay in human keratinocytes (AID 1919969); note: nearly all actives have a fitted effect of over 35% in size; note: potency is the fitted concentration of half-maximal effect
[3] = target: Gonadotropin-releasing hormone receptor (Homo sapiens) (UniProt P30968); experiment: Human gonadotropin-releasing hormone receptor (GnRHR) small molecule agonists, calcium flux assay in GnRHR-HEK293 cells (AID 1920063); note: nearly all actives have a fitted effect of over 35% in size
In short: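 Agonist activity was measured as intracellular calcium flux in HEK293 cells engineered to stably express human GnRHR. After dye loading for 1 hour at 37 C, compounds in DMSO were added and fluorescence was followed for 3 minutes.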

[4] = target: KiSS-1 receptor (Homo sapiens) (UniProt Q969F8); experiment: Human kisspeptin (KISS1R) small molecule agonists, calcium flux assay in KISS1R-HEK293 cells (AID 1920064; active = well fitted curve in the direction sought with a large enough effect in the repeat runs; an effect the other way counts as inactive or inconclusive)
In short: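 Agonist activity is monitored as intracellular calcium rise in engineered HEK293 cells carrying human KISS1R. Cells are dye-loaded for 1 h at 37 C before compound addition, and fluorescence is recorded for 3 min.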

[5] = G protein-coupled receptor (GPCR) small molecule agonists, calcium flux assay: HEK293 wild type cell line counter screen (AID 1920065)
In short: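 Seed cells, incubate 18 h (37 C, 5% CO2); add calcium dye, 1 h at 37 C; pin-transfer compounds, ATP control or DMSO; read fluorescence 480/540 nm each second for 3 min.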

[6] = p53 small molecule agonists, cell-based qHTS assay with human liver microsomes (AID 1963577);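 note: p53 response element beta-lactamase reporter cells with liver microsomes plus NADPH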
In short: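 Reporter activation was measured by LiveBLAzer fluorescence intensity in p53RE-bla cells, which had been exposed to compounds for 16 h at 37 C alongside 0.5 mg/mL human liver microsomes and 0.5 mg/mL NADPH (final concentrations).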

[7] = p53 small molecule agonists, cell-based qHTS assay with rat liver microsomes (AID 1963578)
In short: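 Compound in DMSO added to p53RE-bla cells 5 h post-plating; rat microsomes/NADPH 0.5 mg/mL final; 16 h, 37 C; LiveBLAzer 2 h RT.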

[8] = p53 small molecule agonists, cell-based qHTS assay with human liver microsomes: qHTS cell viability counter screen (AID 1963579); note: nearly all actives have a fitted effect of over 45% in size
In short: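 HLM-supplemented (0.5 mg/mL final) and NADPH-supplemented (0.5 mg/mL final) p53RE-bla cultures, 4,000 cells per well, were dosed with compounds in DMSO for 16 h at 37 C; luminescent ATP detection (CellTiter-Glo, 30 min, room temperature) quantified surviving cells.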

[9] = p53 small molecule agonists, cell-based qHTS assay with rat liver microsomes: qHTS cell viability counter screen (AID 1963580); note: nearly all actives have a fitted effect of over 45% in size
In short: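 After the beta-lactamase ratio was read, CellTiter-Glo was added to the same wells and luminescence measured at 30 min; cells had been treated 16 h at 37 C with compounds, rat liver microsomes and NADPH (0.5 mg/mL final each).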

[10] = p53 small molecule agonists, cell-based qHTS assay: qHTS cell viability counter screen (AID 1963581); note: nearly all actives have a fitted effect of over 45% in size
In short: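 Viability was counter-screened in parallel with the p53 agonist reporter by measuring intracellular ATP luminescence in the same HCT-116 p53RE-bla wells after 16 h compound treatment at 37 C.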

[11] = p53 small molecule agonists, cell-based qHTS assay (AID 1963582; active = well fitted activation curve with a large enough effect in the signal ratio in the repeat runs, not every such curve was filed as active; the % refers to the signal ratio)
In short: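 Cells carrying a p53-responsive bla reporter are treated with test compounds for 16 h at 37 C; beta-lactamase activity is then detected with LiveBLAzer B/G FRET substrate after 2 h at room temperature.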

[12] = target: 5-hydroxytryptamine receptor 2A (Homo sapiens) (UniProt P28223); experiment: 5-hydroxytryptamine receptor 2A (HTR2A) small molecule antagonists, cell-based qHTS assay (AID 1963586); note: nearly all actives have a fitted effect of over 45% in size
In short: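 CHO cells stably expressing human HTR2A were plated for 18 h at 37 C, then loaded with calcium dye for 1 h. Compounds were preincubated 5 min at room temperature before DOI (4 nM solution) was added. Kinetic fluorescence was read for 3 min.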

[13] = target: Muscarinic acetylcholine receptor M1 (Homo sapiens) (UniProt P11229); experiment: Cholinergic receptor muscarinic 1 (CHRM1) small molecule antagonists, cell-based qHTS assay (AID 1963588); note: nearly all actives have a fitted effect of over 40% in size; note: potency is the fitted concentration of half-maximal effect
In short: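 Compounds were tested at 15 concentrations in three independent runs. Dye-loaded CHRM1-CHO cells were exposed 5 min at room temperature before stimulation by acetylcholine added at 50nM. Intracellular calcium was read kinetically on FDSS for 3 min.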

[14] = target: Muscarinic acetylcholine receptor M1 (Homo sapiens) (UniProt P11229); experiment: Cholinergic receptor muscarinic 1 (CHRM1) small molecule agonists, cell-based qHTS assay (AID 1963589); note: nearly all actives have a fitted effect of over 35% in size
In short: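 Cells were plated and incubated 18 h at 37 C/5% CO2, loaded with calcium dye for 1 h at 37 C, then treated with compounds in DMSO. Fluorescence was recorded kinetically at 1 sec intervals.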

[15] = cAMP Responsive Elements (CRE) small molecule agonists, cell-based qHTS assay (AID 1963590)
In short: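 Cells carrying a CRE-driven beta-lactamase reporter (HEK 293T) are seeded, incubated overnight (18 h), and treated with test compounds for 3 h at 37 C; reporter activity is then detected with a FRET substrate after 2 h at room temperature.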

[16] = cAMP Responsive Elements (CRE) small molecule antagonists, cell-based qHTS assay (AID 1963591; active = well fitted inhibition curve with a large enough effect in the signal ratio in the repeat runs, not every such curve was filed as active; the % refers to the signal ratio)
In short: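 Cells (CRE-bla HEK 293T, DMEM with 10% dialyzed FBS and 25 mM HEPES) are seeded and incubated 18 h. Compounds are added with NKH477 agonist at 0.25 uM final for 3 h, then FRET substrate for 2 h.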

[17] = target: Beta-2 adrenergic receptor (Homo sapiens) (UniProt P07550); experiment: Adrenergic beta2 receptor (ADRB2) small molecule antagonists, cell-based qHTS assay (AID 1963592); note: series mostly up to about 92 µM; nearly all actives have a fitted effect of over 50% in size
In short: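 Assay format: CHO-ADRB2 cells, 18-20hr seeding at 37C/5% CO2, then compound plus 1nM isoproterenol agonist mix for 0.5hr RT. Homogeneous time-resolved fluorescence cAMP detection after 1hr, expressed as 665/615 nm ratio.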

[18] = target: D(2) dopamine receptor (Homo sapiens) (UniProt P14416); experiment: Dopamine D2 receptor (DRD2) small molecule agonists, cell-based qHTS assay (AID 1963594); note: nearly all actives have a fitted effect of over 35% in size
In short: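 HEK293 cells stably expressing human DRD2, pre-treated with PDE inhibitor Ro20-1724 (0.1 mM final) and compound 10 min at room temperature, then stimulated with NKH477 (200nM […]) for 30 min. cAMP read by HTRF (665/620 nm).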

[19] = target: D(2) dopamine receptor (Homo sapiens) (UniProt P14416); experiment: Dopamine D2 receptor (DRD2) small molecule antagonists, cell-based qHTS assay (AID 1963595; active = well fitted inhibition curve with a large enough effect in the signal ratio in the repeat runs, with a control signal flat; the % refers to the signal ratio)
In short: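 Human DRD2 antagonist qHTS measuring cAMP by HTRF. The cells are exposed to compound for 10 min, then to NKH477 (200 nM) and quinpirole (12 nM) for 30 min at RT, with Ro20-1724 (0.1 mM) present throughout.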

[20] = target: 5-hydroxytryptamine receptor 2A (Homo sapiens) (UniProt P28223); experiment: 5-hydroxytryptamine receptor 2A (HTR2A) small molecule agonists, cell-based qHTS assay (AID 1963587); note: nearly all actives have a fitted effect of over 30% in size; note: potency is the fitted concentration of half-maximal effect
In short: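 CHO cells stably expressing human HTR2A, plated 18 h, loaded with calcium dye 1 h at 37 C. Agonist mode: compounds added and intracellular calcium fluorescence recorded kinetically for 2 min at 1 sec intervals.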
% is set by controls: 0 for no effect and ±100 for the full control effect.

Sequence of Beta-2 adrenergic receptor (Homo sapiens) (P07550 whole entry, looked up): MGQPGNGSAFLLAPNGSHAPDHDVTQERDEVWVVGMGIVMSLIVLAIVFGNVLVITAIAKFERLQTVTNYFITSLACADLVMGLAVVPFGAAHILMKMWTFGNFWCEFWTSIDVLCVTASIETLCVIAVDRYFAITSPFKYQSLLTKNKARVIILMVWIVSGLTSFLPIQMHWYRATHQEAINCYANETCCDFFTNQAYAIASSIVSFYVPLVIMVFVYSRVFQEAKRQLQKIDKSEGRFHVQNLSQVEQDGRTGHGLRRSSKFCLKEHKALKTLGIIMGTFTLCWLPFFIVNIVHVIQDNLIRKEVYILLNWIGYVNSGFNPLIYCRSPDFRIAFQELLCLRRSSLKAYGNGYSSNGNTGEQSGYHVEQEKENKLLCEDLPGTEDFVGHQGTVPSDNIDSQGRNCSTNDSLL
Sequence of KiSS-1 receptor (Homo sapiens) (Q969F8 whole entry, looked up): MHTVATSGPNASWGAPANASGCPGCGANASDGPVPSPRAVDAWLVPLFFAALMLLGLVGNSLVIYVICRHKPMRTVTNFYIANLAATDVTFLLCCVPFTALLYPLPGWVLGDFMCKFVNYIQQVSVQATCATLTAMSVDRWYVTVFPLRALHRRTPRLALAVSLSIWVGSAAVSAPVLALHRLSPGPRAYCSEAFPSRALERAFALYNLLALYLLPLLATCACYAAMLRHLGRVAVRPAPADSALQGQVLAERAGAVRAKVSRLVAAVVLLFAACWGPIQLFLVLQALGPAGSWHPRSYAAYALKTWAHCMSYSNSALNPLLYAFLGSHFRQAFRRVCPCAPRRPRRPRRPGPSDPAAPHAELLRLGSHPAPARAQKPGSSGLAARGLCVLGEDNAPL
Sequence of Gonadotropin-releasing hormone receptor (Homo sapiens) (P30968 whole entry, looked up): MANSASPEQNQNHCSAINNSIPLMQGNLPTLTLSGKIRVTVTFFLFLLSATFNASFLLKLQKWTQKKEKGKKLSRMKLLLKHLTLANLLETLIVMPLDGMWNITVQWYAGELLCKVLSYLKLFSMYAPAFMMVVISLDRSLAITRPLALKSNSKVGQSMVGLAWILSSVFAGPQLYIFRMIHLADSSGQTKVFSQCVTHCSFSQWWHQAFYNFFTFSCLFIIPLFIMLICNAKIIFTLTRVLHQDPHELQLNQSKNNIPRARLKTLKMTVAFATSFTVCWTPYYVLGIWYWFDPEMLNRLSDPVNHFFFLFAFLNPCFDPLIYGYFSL
Sequence of D(2) dopamine receptor (Homo sapiens) (P14416 whole entry, looked up): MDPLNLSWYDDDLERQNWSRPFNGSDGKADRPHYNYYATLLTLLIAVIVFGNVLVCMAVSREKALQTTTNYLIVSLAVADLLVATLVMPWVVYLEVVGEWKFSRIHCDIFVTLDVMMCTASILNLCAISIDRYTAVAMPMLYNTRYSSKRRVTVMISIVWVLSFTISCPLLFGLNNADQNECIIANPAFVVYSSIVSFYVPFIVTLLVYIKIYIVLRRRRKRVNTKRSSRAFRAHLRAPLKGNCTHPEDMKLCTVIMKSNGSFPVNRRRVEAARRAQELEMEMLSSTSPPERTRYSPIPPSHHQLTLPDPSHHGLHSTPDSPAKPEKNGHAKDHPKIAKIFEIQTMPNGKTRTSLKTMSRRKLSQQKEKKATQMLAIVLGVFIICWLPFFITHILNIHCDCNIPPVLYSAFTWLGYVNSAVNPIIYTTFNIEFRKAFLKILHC
Sequence of Muscarinic acetylcholine receptor M1 (Homo sapiens) (P11229 whole entry, looked up): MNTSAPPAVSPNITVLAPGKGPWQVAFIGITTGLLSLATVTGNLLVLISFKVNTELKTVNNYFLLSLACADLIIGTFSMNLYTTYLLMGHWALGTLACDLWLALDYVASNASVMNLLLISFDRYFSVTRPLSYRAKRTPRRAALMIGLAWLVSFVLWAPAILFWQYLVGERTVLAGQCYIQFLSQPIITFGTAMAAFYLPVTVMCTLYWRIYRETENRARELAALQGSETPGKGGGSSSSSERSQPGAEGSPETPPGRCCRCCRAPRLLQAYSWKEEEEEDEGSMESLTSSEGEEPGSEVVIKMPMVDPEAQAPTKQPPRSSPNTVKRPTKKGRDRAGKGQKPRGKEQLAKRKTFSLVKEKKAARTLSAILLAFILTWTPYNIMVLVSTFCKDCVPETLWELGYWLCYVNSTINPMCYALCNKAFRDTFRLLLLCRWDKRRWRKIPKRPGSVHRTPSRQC
Sequence of 5-hydroxytryptamine receptor 2A (Homo sapiens) (P28223 whole entry, looked up): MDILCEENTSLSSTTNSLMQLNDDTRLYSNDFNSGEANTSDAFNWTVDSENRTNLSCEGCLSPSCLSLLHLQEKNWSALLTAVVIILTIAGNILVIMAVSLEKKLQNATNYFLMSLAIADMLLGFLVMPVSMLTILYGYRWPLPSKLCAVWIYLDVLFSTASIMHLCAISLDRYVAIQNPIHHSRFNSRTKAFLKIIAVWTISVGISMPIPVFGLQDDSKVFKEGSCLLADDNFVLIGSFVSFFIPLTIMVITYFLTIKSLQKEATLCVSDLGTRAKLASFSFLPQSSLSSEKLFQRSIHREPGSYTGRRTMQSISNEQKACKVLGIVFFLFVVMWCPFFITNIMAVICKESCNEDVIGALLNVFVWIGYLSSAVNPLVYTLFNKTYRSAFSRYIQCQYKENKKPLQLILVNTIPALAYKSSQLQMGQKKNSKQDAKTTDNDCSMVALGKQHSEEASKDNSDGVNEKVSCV

Cc1ccccc1O
inactive: Potency [1] | Potency [2] | Potency [3] | Potency [4] | Potency [5] | Potency [6] | Potency [7] | Potency [8] | Potency [9] | Potency [10] | Potency [11] | Potency [12] | Potency [13] | Potency [14] | Potency [15] | Potency [16] | Potency [17] | Potency [18] | Potency [19]

c1ccc(N=Nc2ccccc2)cc1
inactive: Potency [1] | Potency [2] | Potency [3] | Potency [4] | Potency [5] | Potency [6] | Potency [7] | Potency [8] | Potency [9] | Potency [10] | Potency [11] | Potency [12] | Potency [14] | Potency [15] | Potency [16] | Potency [17] | Potency [18] | Potency [19]

CC(C)CON=O
inactive: Potency [1] | Potency [2] | Potency [3] | Potency [4] | Potency [5] | Potency [6] | Potency [7] | activity change, negative = cytotoxicity [8] -1.64% [at 13.5 µM] | Potency [9] | Potency [10] | Potency [11] | Potency [20] | Potency [13] | Potency [14] | Potency [16] | Potency [17] | Potency [18] | Potency [19]

O=C1CCCO1
14.6 µM (active) and inactive: Potency [13]
inactive: Potency [1] | Potency [2] | Potency [3] | Potency [4] | Potency [5] | Potency [6] | Potency [7] | Potency [8] | Potency [9] | Potency [10] | Potency [11] | Potency [20] | Potency [14] | Potency [15] | Potency [16] | Potency [17] | Potency [19]

c1ccoc1
inactive: Potency [1] | Potency [2] | Potency [3] | Potency [4] | Potency [5] | Potency [6] | Potency [7] | Potency [8] | Potency [9] | Potency [10] | Potency [11] | Potency [20] | Potency [13] | Potency [16] | Potency [17] | Potency [18] | Potency [19]

NCCc1ccc(O)cc1
active: Potency [2] 29.8 µM | Potency [20] 5.45 µM and 8.49 µM
inactive: Potency [1] | Potency [3] | Potency [4] | Potency [5] | Potency [6] | Potency [7] | Potency [8] | Potency [9] | Potency [10] | Potency [11] | Potency [13] | Potency [15] | Potency [16] | Potency [17] | Potency [18] | Potency [19]

C=CCOC(Cn1ccnc1)c1ccc(Cl)cc1Cl (stereo unspecified)
active: Potency [1] 43.3 µM and 18.8 µM | Potency [2] 15.4 µM and 24.3 µM and 8.41 µM | Potency [13] 5.96 µM and 18.8 µM
inactive: Potency [3] | Potency [4] | Potency [5] | Potency [6] | Potency [7] | Potency [8] | Potency [9] | Potency [10] | Potency [11] | Potency [14] | Potency [15] | Potency [17] | Potency [18] | Potency [19]

c1ccc2c(c1)oc1ccccc12
inactive: Potency [1] | Potency [2] | Potency [3] | Potency [4] | Potency [5] | Potency [6] | Potency [7] | Potency [8] | Potency [9] | Potency [10] | Potency [11] | Potency [20] | Potency [13] | Potency [14] | Potency [15] | Potency [16] | Potency [17] | Potency [18] | Potency [19]

Nc1cccc2ccccc12
inactive and 61.1 µM (active): Potency [2]
inactive: Potency [1] | Potency [3] | Potency [4] | Potency [5] | Potency [6] | Potency [7] | Potency [8] | Potency [9] | Potency [10] | Potency [11] | Potency [20] | Potency [14] | Potency [15] | Potency [16] | Potency [17] | Potency [18] | Potency [19]

OCCSSCCO
inactive: Potency [1] | Potency [2] | Potency [3] | Potency [4] | Potency [5] | Potency [6] | Potency [7] | Potency [8] | Potency [9] | Potency [10] | Potency [11] | Potency [20] | Potency [13] | Potency [14] | Potency [15] | Potency [16] | Potency [17] | Potency [18] | Potency [19]

O=C(O)C(F)(F)C(F)(F)C(F)(F)C(F)(F)C(F)(F)C(F)(F)C(F)(F)C(F)(F)F
inactive: Potency [1] | Potency [2] | Potency [3] | Potency [4] | Potency [5] | Potency [6] | Potency [7] | Potency [8] | Potency [9] | Potency [10] | Potency [11] | Potency [12] | Potency [14] | Potency [15] | Potency [16] | Potency [17] | Potency [18] | Potency [19]
active: Potency [13] 4.21 µM

CON(C)C(=O)Nc1ccc(Cl)cc1
inactive: Potency [1] | Potency [2] | Potency [3] | Potency [4] | Potency [5] | Potency [6] | Potency [7] | Potency [8] | Potency [9] | Potency [10] | Potency [12] | Potency [20] | Potency [13] | Potency [14] | Potency [16] | Potency [17] | Potency [18] | Potency [19]

C=CCN(CC=C)C(=O)C(Cl)Cl
inactive: Potency [1] | Potency [2] | Potency [3] | Potency [4] | Potency [5] | Potency [6] | Potency [7] | Potency [8] | Potency [9] | Potency [10] | Potency [12] | Potency [20] | Potency [13] | Potency [14] | Potency [15] | Potency [16] | Potency [17] | Potency [19]
